Test results from article PMC4102417.

Each compound was assayed on murine 3T3 fibroblasts (assay: primary screen, percent viability or growth; higher = less effect of the substance).
Procedure: Similarly, for measuring the cytotoxicity concentration (CC50) for 3T3 fibroblast cells, cultures were incubated with drugs for 72 hours and developed using Alamar Blue (Alamar Biosciences Inc, Sacramento, CA) as previously described.

| SMILES | Mammalian (3T3) cell % growth at 10 uM |
| --- | --- |
| CC(=O)OC1c2c(ccc3ccc(=O)oc23)OC(C)(C)C1OC(=O)CC(C)C (centres unmarked) | 81.2% |
| COC(=O)[C@H]1[C@H]2C[C@@H]3c4[nH]c5cc(OC)ccc5c4CCN3C[C@H]2C[C@@H](OC(=O)c2cc(OC)c(OC)c(OC)c2)[C@@H]1OC | 100% |
| O=c1c(-c2ccc(O)cc2)coc2cc(O)cc(O)c12 | 100% |
| CCCCc1oc2ccccc2c1C(=O)c1cc(I)c(OCCN(CC)CC)c(I)c1.Cl | 86.7% |
| COc1cc2ccc(=O)oc2c(O)c1O | 100% |
| N#Cc1nn(-c2c(Cl)cc(C(F)(F)F)cc2Cl)c(N)c1S(=O)C(F)(F)F (centres unmarked) | 100% |
| CC(CC(O)C1OC1(C)C)C1CCC2(C)C3=CCC4C(C)(C)C(=O)CCC4(C)C3CCC12C (centres unmarked) | 100% |
| COc1ccc(-c2coc3cc(O)ccc3c2=O)c(O)c1O | 1.4% |
| COc1cc2c(cc1OC)C1C(=O)c3ccc4c(c3OC1CO2)CC(C(C)C)O4 (centres unmarked) | 19.3% |
| Oc1ccc(/C=C\c2cc(O)cc(O)c2)cc1 | 24.8% |
| CC(=O)N1CCN(c2ccc(OC[C@H]3CO[C@](Cn4ccnc4)(c4ccc(Cl)cc4Cl)O3)cc2)CC1 | 100% |
| CC(=O)OC1CC2C(C)(C)C(O)CCC2(C)C2CCC3(C)C(c4ccoc4)OC(=O)C4OC43C12C (centres unmarked) | 76.3% |
| COc1cc2c(cc1OC)C1C(=O)c3ccc4oc(C(C)C)cc4c3OC1CO2 (centres unmarked) | 39.7% |
| O=c1[nH]c(=O)n([C@H]2C[C@H](O)[C@@H](CO)O2)cc1F | 86.2% |
| COc1cc(-c2cc(=O)c3c(O)c(OC)c(OC)c(OC)c3o2)cc(OC)c1OC | 4% |
| O=c1c(O)c(-c2ccc(O)c(O)c2)oc2c(O[C@@H]3O[C@H](CO)[C@@H](O)[C@H](O)[C@H]3O)c(O)cc(O)c12 | 100% |
| COc1cc2c(cc1OC)C1C(=O)c3c(cc4c(c3O)C=CC(C)(C)O4)OC1CO2 (centres unmarked) | 34.3% |
| NS(=O)(=O)c1cc(C(=O)O)c(NCc2ccco2)cc1Cl | 79.1% |
| C[C@@](Cc1ccc(O)c(O)c1)(NN)C(=O)O | 17.7% |
| COc1cc(/C=C/C(=O)N2CCC=CC2=O)cc(OC)c1OC | 1% |
